Measured values published in ChEMBL document CHEMBL3988442, “University of Dundee, Small-Polar-MMV Screening Library” (2021).
Screen size: about 48,000 compounds; about 13,000 (27%) showed an effect of 50% or more. The list shows a part of the results.

Test system: Wolbachia pipientis
Assay: Anti-Wolbachia Cell-Based Screen
Format: functional
Parameters: scale not given: in the data most compounds retested in dose-response had high values
Details: 5 µM

Structure (SMILES)	Percent Effect
CC(CCS(C)(=O)=O)NC(=O)NCc1ccc2ccccc2c1 (stereo not drawn)	-7.499%
Cn1cc(CNS(=O)(=O)c2cc(F)ccc2F)cn1	-25.59%
CN(C(=O)c1cccc2[nH]ncc12)C1CCN(c2ccccn2)CC1	-1.361%
CC(C)Cc1noc(CC2CCS(=O)(=O)C2)n1 (stereo not drawn)	-7.316%
O=C(C1CCOCC1)N(CCc1ccccc1)C1CCOC1 (stereo not drawn)	-13.84%
Cc1nccn1-c1ccccc1CNC(=O)c1cn(CCN)nn1	1.636%
CC(C)N1CCc2ncn(C(C)C)c2C1C(=O)NCCN1CCCC1 (stereo not drawn)	-11.46%
CCn1nc(C)c(CNC(=O)NCC(C)(O)c2ccsc2)c1C (stereo not drawn)	-9.413%
CCc1noc(C(C)N2CCC(N3CCCC3)CC2)n1 (stereo not drawn)	-6.719%
CN(C)C(CNC(=O)NCc1ccco1)c1cccs1 (stereo not drawn)	6.587%
COc1ccc(CN2CCCCC2CNC(=O)OC(C)(C)C)cc1F (stereo not drawn)	23.02%
CC(C)N1CCCC(C(=O)N2CCc3c(nc(CC4CC4)[nH]c3=O)C2)C1 (stereo not drawn)	6.947%
CNc1nc(CNC(=O)Nc2cccc(F)c2)cs1	-0.1987%
O=C(CNc1cc(F)ccc1OCC1CCCO1)N1CCOCC1 (stereo not drawn)	97.1%
CCCOCC(=O)N1CCCC(c2nnc(CN3CCCCC3)n2C)C1 (stereo not drawn)	-4.962%
COc1ccc(C)cc1NC(=O)CNc1ccn(CC(N)=O)n1	-13.27%
CCCN1CCC(c2nc3ccc(NCc4ccccc4)cn3n2)CC1.O=C(O)C(F)(F)F.O=C(O)C(F)(F)F	-22.92%
Cc1ccc(CCN2CCCC23Cc2ccccc2CNC3=O)cc1 (stereo not drawn)	109.3%
CC(=O)NCCc1ncnn1-c1ccc(F)c(Cl)c1	-4.574%
COc1ccc2c(c1)CCCC2CC(=O)NCC(C)(C)C(=O)O (stereo not drawn)	-16.88%
COCC(=O)NCC[C@H]1CC(C)(C)Oc2ccccc21	119%
CCc1ccccc1-n1cc(O)c(C(=O)N2CCCCC2)n1	-6.715%
COc1ccc(Cl)cc1-c1cc(NC(=O)C2COCCO2)[nH]n1 (stereo not drawn)	-1.485%
CS(=O)(=O)NC1CCCN(C(=O)Nc2cccnc2N2CCCC2)C1 (stereo not drawn)	111.1%
CN(C)c1ccccc1C(=O)N1C[C@@H](CN2CCC(O)CC2)[C@@H](CO)C1	-115.2%
Fc1ccc(-c2nnc(CN3CCCC(Cn4cncn4)C3)o2)cc1 (stereo not drawn)	112.2%

Structure (SMILES)	Percent Effect
Cc1nccc(CNc2cc(N3CCCC3CO)ncn2)n1 (stereo not drawn)	87.89%
Cc1ccc(CNC(=O)CN(CCC(N)=O)c2ccc(F)cc2)cc1	105.8%
CS(=O)(=O)Nc1cccc(CNC(=O)CCNC(=O)c2cccs2)c1	4.351%
CCN(CC)S(=O)(=O)N1C[C@@H](O)[C@H](Oc2cccc(F)c2)C1	71.42%
Cc1ccc(C2CN(Cc3cnc(-c4cccnc4)s3)CCO2)o1 (stereo not drawn)	6.287%
COc1ccc(CCNC(=O)CC(NC(N)=O)c2ccccc2)cc1 (stereo not drawn)	5.015%
Cc1ncc(C(=O)NCCNc2ncnc3sccc23)s1	-47.31%
Cc1n[nH]c(C)c1CNc1ccc(-c2nc(C3CC3)no2)cn1	9.439%
CC(C)Oc1ncnc2c1CCN(Cc1cccs1)CC2	10.07%
CN(Cc1ccoc1)C(=O)C1(Oc2ccc(Cl)cc2)CCNCC1	7.031%
O=C(NCC1(O)CCc2ccccc2C1)c1cccs1 (stereo not drawn)	-6.747%
CCC(C)Oc1ccccc1CN1Cc2ncccc2C1=O (stereo not drawn)	3.69%
CC(C)(C)c1nc(CN2CCC3(CCCO3)CCC2=O)no1 (stereo not drawn)	-4.31%
CCc1nnsc1C(=O)N(C)Cc1ccc(Br)o1	14.42%
CC(C)S(=O)(=O)CC(=O)N1CCCC(n2ccnc2)C1 (stereo not drawn)	0.06667%
Cc1occc1C(=O)N1C[C@@H]2OCCN(c3ncccn3)[C@@H]2C1.O=C(O)C(F)(F)F	117.5%
CC(C)n1cc(CN2CCCN(C(=O)COC3CCCC3)CC2)cn1	98.23%
Cc1ccc(-c2cn3c(n2)CO[C@@H](CNCc2cnn(C)c2)C3)cc1	12.36%
CCOC1CC2(CCN(C(=O)Cc3ccccn3)CC2)C1.O=C(O)C(F)(F)F	-13.33%
CC(Sc1nnnn1C1CCOCC1)C(F)(F)F (stereo not drawn)	4.015%
CCC(O)CNC(=O)c1coc(COc2ccc3sc(C)nc3c2)n1 (stereo not drawn)	7.295%
Cc1ccoc1C(=O)N1CCc2ncnc(-c3cnn(C)c3)c2CC1	95.42%
O=C(NCc1cccs1)NCC(O)c1ccoc1 (stereo not drawn)	136.2%
Cc1cccc2[nH]c(C3CCN(C(=O)c4cnc[nH]c4=O)CC3)nc12	-11.79%
O=C(C1CCOc2ccccc21)N1CCOc2cccc(F)c21 (stereo not drawn)	6.908%
COCCN(Cc1ccncc1)C(=O)CCSCc1ccc(F)cc1	-3.369%

Structure (SMILES)	Percent Effect
O=C(O)CSc1nccc(-c2ccc3c(c2)OCO3)n1	78.66%
Cc1ccccc1-c1cc(C(=O)N2CCn3c(C)nnc3C2)[nH]n1	-2.104%
COCCCN1CC2(CCCCN2C(=O)C2CCCCC2)CC1=O (stereo not drawn)	-3.805%
O=C(O)c1cccc(CC2CCN(c3ncc(F)cn3)CC2)c1	5.737%
Cc1ncc2c(n1)CN(CC(=O)Nc1cc(C)on1)CC2	138%
O=C(CC1CCCC1)N1CCN2C[C@@H](CO)[C@H](c3ccccc3)[C@H]2C1	76.76%
Cn1cc(C2(C)CN(c3ncccc3C#N)CCO2)cn1 (stereo not drawn)	-13.05%
COc1cc(N2CCC3(CCCN3Cc3cnn(C)c3)CC2)ncn1.O=C(O)C(F)(F)F	0.3231%
NCC1Cn2nnc(-c3cccc(F)c3)c2CO1 (stereo not drawn)	-2.933%
Cc1ccc(CN2CCC(c3nnc(CN4CCCCC4)n3C)CC2)o1	-6.981%
CC(C)CN1C[C@H](COCc2ccccc2)Oc2ncccc2C1=O	89.35%
Cc1cc(NC(=O)CNC(C)(C)c2ccc3c(c2)OCO3)on1	4.007%
CS(=O)(=O)NCCCSCc1cccc2cccnc12	-10.2%
CCc1nc2n(n1)CCCC2Nc1nc(C(C)C)ns1 (stereo not drawn)	-21.17%
C=C(C)COCCNC(=O)Nc1cccc(Cn2nc(C)nc2C)c1	-4.389%
COCCN1CCC(C(=O)N(C)CCOc2ccc(C)cc2Cl)C1 (stereo not drawn)	-22.94%
Cc1occc1C(=O)NCC(=O)N(C)CCCOc1ccc(F)cc1	-0.7534%
Cn1cc(C(=O)N2CCCC(CN3CCCC3=O)C2)cn1 (stereo not drawn)	73.94%
Cc1nccc([C@H]2C[C@@H]3CCN(S(C)(=O)=O)C[C@H]3O2)n1	116.1%
Cc1cccc(C(=O)NCc2ccc(N3CCCCC3)nc2)n1	-4.595%
Cn1cc(Nc2cccc(C(=O)N(CC(N)=O)C3CCCC3)c2)cn1	6.719%
CC(C)C(=O)N1Cc2ccccc2CC2(CCCN2C)C1 (stereo not drawn)	90.17%
COc1ccc(CN2CCO[C@H]3CN(C(=O)C4CC4)CC[C@H]3C2=O)cc1	-3.017%
Cc1cc2[nH]c(CN3CCOC(Cc4ccccc4)C3)cc(=O)n2n1 (stereo not drawn)	-6.493%
O=C(CN1CCCCCC1=O)NC1CCc2nccn2C1 (stereo not drawn)	0.7111%
CC(C)C(=O)N1CCOC[C@H](Oc2ccc(C(F)(F)F)cc2)C1	-12.72%

Structure (SMILES)	Percent Effect
CCCN1C[C@H]2CC[C@@H]1CN(Cc1cccc(O)c1)C2	9.983%
Cc1ccc(C)c(OCCNC(=O)C2CCOC2)c1 (stereo not drawn)	-7.675%
Cc1ccccc1-n1cnnc1SCC(=O)NCC1CCCO1 (stereo not drawn)	6.164%
CC1CCN(CCNC(=O)C2CCN(C(=O)NC(C)C)CC2)CC1	10.9%
CSCc1cc(F)ccc1CNCc1cccnc1	101.5%
COCC(=O)N1CCO[C@H]2[C@H](OCc3cccnc3)CC[C@@H]21.O=C(O)C(F)(F)F	-4.337%
COc1cccc(CN2CC[C@H](c3nnc(-c4ccco4)o3)C2)c1	18.39%
Cc1ccc(C(=O)NCC2Cc3ccccc3O2)cc1S(C)(=O)=O (stereo not drawn)	-52.49%
O=C(NCCCF)Nc1ccc2nc(N3CCOCC3)oc2c1	0.7918%
CCOc1ccc(Cl)c(C(=O)N2CCN(CC(O)CC)CC2)n1 (stereo not drawn)	92.51%
CC(C)c1noc(CN2CCN(C(=O)c3cccc(F)c3)CC2)n1	101.9%
CCCn1ccnc1SCCNS(=O)(=O)c1ccccc1	8.595%
COCCC(=O)N1CC[C@H]2C(=O)N(c3ccsc3)CCO[C@H]2C1	-5.602%
CCc1nc(C)ncc1C(=O)N1CC(C)CN(C)c2ccccc21 (stereo not drawn)	-1.529%
COc1ccc(F)cc1S(=O)(=O)NCC(c1cccn1C)N(C)C (stereo not drawn)	-20.36%
CCOc1cccc(CNCc2ccc(NC(=O)NC(C)C)cc2)c1	132%
OC1(CN2CCCC2)CCCN(Cc2cnc(-c3ccccc3)nc2)C1 (stereo not drawn)	1.78%
Cc1nnc2n1CCN(C(=O)c1ccn(-c3cccc(F)c3)n1)C2	108.9%
Cc1cc(-c2cc(N)c(=O)n(CC(=O)NC3CCCC3)n2)c(C)o1	122.3%
COc1nonc1NCn1nc(C)cc1C	152%
Cc1cc(C)cc(OCCNC(=O)C(C)Sc2nncn2C)c1 (stereo not drawn)	-3.054%
CCOc1cccc(NC(=O)Cc2cccc(O)c2)n1	-45.48%
Cn1ccnc1CN1CCC2(COCCN(Cc3ccsc3)C2)C1 (stereo not drawn)	14.38%
Cc1nn(C)c(N2CCOCC2)c1CNCc1ccc(Cl)s1	2.748%
CNC(=O)CCc1cc(C)nc(C2CCCN2)n1 (stereo not drawn)	-4.947%
